Bioassay records from PubChem BioAssay.
In the library only some 19% were active in any assay of this set; here they are far more common.
Giardia kill = Giardia lamblia killing | Giardia lamblia trophozoite viability | activity change, % at 7.66 µM, hits read low | 0.15% of 340,000 active; in the data active = activity change below about -80%; inconclusive = between about -30% and that limit;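 also: parasites exposed to compound for two days anaerobically before the ATP read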
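Luminescence from cellular ATP indicates surviving trophozoites (100 cells/well) following 48 hrs anaerobic compound treatment at 37 deg C; signal develops 15-30 min at room temperature.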
TDP1 inh = inhibitors of human tyrosyl-DNA phosphodiesterase TDP1; Q9NUW8; recombinant TDP1, AlphaScreen DNA substrate cleavage; Potency, µM (top dose mostly 130 µM), hits mostly inhibitors; 0.28% of 350,000 active; also: nearly all actives have a fitted effect of over 40% in size
Target sequence (Q9NUW8 whole entry, looked up): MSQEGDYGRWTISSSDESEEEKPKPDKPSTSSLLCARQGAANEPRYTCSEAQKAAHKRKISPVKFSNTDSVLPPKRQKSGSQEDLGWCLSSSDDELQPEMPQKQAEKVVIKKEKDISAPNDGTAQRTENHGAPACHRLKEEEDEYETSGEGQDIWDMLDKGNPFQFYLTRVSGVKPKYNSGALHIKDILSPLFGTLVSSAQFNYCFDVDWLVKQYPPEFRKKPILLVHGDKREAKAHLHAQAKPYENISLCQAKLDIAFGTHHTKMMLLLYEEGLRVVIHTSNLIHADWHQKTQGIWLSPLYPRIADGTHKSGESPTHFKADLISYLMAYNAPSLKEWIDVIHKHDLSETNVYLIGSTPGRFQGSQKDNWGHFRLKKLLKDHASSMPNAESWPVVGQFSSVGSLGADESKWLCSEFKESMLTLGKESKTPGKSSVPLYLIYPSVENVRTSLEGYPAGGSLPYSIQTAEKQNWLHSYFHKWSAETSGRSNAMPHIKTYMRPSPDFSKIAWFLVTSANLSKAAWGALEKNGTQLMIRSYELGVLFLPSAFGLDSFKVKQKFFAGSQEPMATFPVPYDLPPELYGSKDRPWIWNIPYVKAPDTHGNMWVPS
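Steps: enzyme plus compound, 15 min RT; add biotin/phosphotyrosine-FITC oligonucleotide (15 nM final), react 5 min; add donor/acceptor beads (10 ug/ml final), 10 min; read AlphaScreen. Tdp1 at 1 nM final.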
IL1B secr inh = blocks inflammasome-driven IL-1 beta release; THP-1 LPS/ATP IL-1B secretion, AlphaLISA, 16 h; active compounds read low; activity change, % at 57.5 µM; 4.7% of 360,000 active; AID 743279; in the data active = activity change below about -50%; inconclusive = mostly about -30% to -49%
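THP-1 cells pretreated 1 hr with compounds (up to 57.5 uM final), then stimulated with LPS (250 ng/mL final) plus ATP (1.25 mM final); secreted IL-1B measured by AlphaLISA after 16 hr, decreased signal indicating inhibition.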
TDP1 cell CPT = growth inhibition of DT40 Tdp1-/-;hTDP1 cells with camptothecin (screen for TDP1 inhibitors) | chicken DT40 Tdp1-/-;hTDP1 cells + 20 nM CPT, ATP luminescence, 48 h | Potency, µM (highest dose often 46.2 µM), actives largely listed as inhibitors | 12% of 420,000 active | AID 686979; also: nearly all actives have a fitted effect of over 55% in size
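Cell growth measured by CellTiter-Glo luminescence after a minimum 48 h, 37 C compound exposure with 20 nM CPT in Tdp1-knockout DT40 cells stably expressing hTDP1, seeded 400/well; qHTS titration format.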
DT40 TDP1 no CPT = qHTS for Inhibitors of human tyrosyl-DNA phosphodiesterase 1 (TDP1): qHTS in cells in absence of CPT | Potency, µM (titrated, usually from 46.2 µM), hits mostly inhibitors | 15% of 420,000 active | AID 686978, 2013 | DT40 Tdp1-/- hTDP1 cells, no CPT, ATP luminescence, 48 h; also: nearly all actives have a fitted effect of over 55% in size
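Growth of hTDP1-complemented DT40 Tdp1-knockout cells is measured by ATP luminescence after at least 48 hr compound exposure at 37 °C, with DMSO substituting for the 20 nM CPT used in the parallel screen.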
ELG1 DNA repair = ELG1-dependent DNA repair inhibition. HEK293T ELG1-luciferase reporter, luminescence, 16 h; DNA damage induced by 5-fluorouridine. Potency, µM (highest dose often 46.1 µM), hits mostly inhibitors. 2.3% of 330,000 active. AID 504467; also: nearly all actives have a fitted effect of over 55% in size
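Reporter activity after DNA damage by 5-fluorouridine is monitored. Compound-treated cells incubate 16 hr at 37 °C, then ONE-Glo is added for 30 min before luminescence reading.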
Hits are given with their value; 0 = inactive; ? = inconclusive; - = not tested or not shown; [ ] = remark or other dose. Unless noted, calls follow the shape of the dose curve; as a rule, active = well fitted curve in the direction sought with a large enough effect; inconclusive = small, poorly fitted or top-dose-only effect, or another doubt; inactive = no such curve, though single readings can be large; an effect the other way counts as inactive or inconclusive.

SMILES | Giardia kill | TDP1 inh | IL1B secr inh | TDP1 cell CPT | DT40 TDP1 no CPT | ELG1 DNA repair
COc1ccc(CCNC(=O)Cn2c(=O)nc(-c3ccccc3)c3cc(Cl)ccc32)cc1OC | - | 0 | - | ? | ? | -
CCOC(=O)C1=CCN(S(=O)(=O)c2ccc(C)cc2)C1c1cccc(Br)c1 (stereo not given) | - | - | 0 | 16µM | ? | -
O=C(CN1CCc2ccccc2C1)NC1CCCC1 | 0 | 0 | 0 | 0 | 0 | 0
COc1cccc(C2=CC(c3ccccc3F)n3ncc(C(=O)Nc4ccc(F)cc4)c3N2)c1 (stereo not given) | - | 0 | - | ? | 18.4µM | -
N#CCC(=O)Nc1ccc(C(=O)OCC(=O)Nc2ccc3ccccc3c2)cc1 | 0 | 0 | 0 | 0 | 0 | ?
Cc1ccc(C2N(C)C(=O)c3ccccc3N2C)cc1 (stereo not given) | 0 | - | 0 | 0 | 21µM | 0
Cc1cnc(C(=O)N2CCN(S(=O)(=O)c3cccc(Br)c3)CC2)cn1 | 0 | 0 | 0 | 0 | ? | 0
O=C1c2cccc3c([N+](=O)[O-])ccc(c23)C(=O)N1c1ccc(Cl)cn1 | 0 | 0 | -91.9 | 3.26µM | 3.66µM | ?
COc1ccccc1CNc1ccccc1F | 0 | 0 | 0 | ? | 0 | 0
Cc1occc1C(=O)N1CCN(c2ccc(Cl)c(Cl)c2)CC1 | 0 | 0 | 0 | ? | 16µM | 0
COc1ccc(/C=N/OCC(=O)NC(c2ccccc2)c2ccccc2)cc1OC | ? | 0 | 0 | 5.2µM | 6.5µM | 0
OC(COCCOc1ccc(Br)cc1)CN1CCCCC1 (stereo not given) | 0 | 0 | 0 | 0 | 0 | 0
O=C(c1cccs1)N1CCN(C(=O)c2cccs2)C1=S | 0 | - | -95.0 | 5.8µM | 5.8µM | -
CC1=CC2=C(C=O)C(=O)C(C)(O)C(O)C2=CO1 (stereo not given) | - | - | -62 | ? | ? | -
Cc1cccc(NC(=O)c2nc[nH]c2C(=O)N[C@@H](C)C(=O)OC(C)(C)C)c1 | 0 | 0 | -66.7 | 18.4µM | ? | 0
COc1ccccc1N1CCN(C(=O)c2ccc3c(c2)N(Cc2cc(C)ccc2C)C(=O)c2ccccc2S3(=O)=O)CC1 | - | 0 | - | 0 | ? | -
O=C(/C=C/c1ccccc1)NC(=O)c1ccccc1O | 0 | ? | -58 | ? | ? | ?
CC(Sc1nc2ccccc2[nH]1)C(=O)NC1CCCCC1C (stereo not given) | 0 | 0 | 0 | 0 | 0 | 0
O=S(c1cc(Cl)cc(Cl)c1O)c1cc(Cl)cc(Cl)c1O | - | 0 | -67.5 | 0 | ? | -
CCOc1ncnc2c1sc1nc3c(cc12)COC(C)(C)C3 | 0 | - | 0 | 0 | 0 | -
O=C(CNc1ccc(F)cc1)N/N=C1\CCCc2ccccc21 | 0 | 0 | 0 | 0 | ? | 0
CN(C(=O)C1CCCN(c2ncnc3c2nc2n3CCCCC2)C1)c1ccccc1F (stereo not given) | - | 0 | - | 23µM | 12µM | -
CC(=O)NC(c1cccc(F)c1)c1nc(-c2csc3ccccc23)cs1 (stereo not given) | - | - | 0 | 23.1µM | ? | -
Cc1noc(C)c1-c1ccc(C(=O)Nc2ccc(C(C)C)cc2)c2occc12 | - | - | 0 | 12µM | 10µM | -
Cc1ncc2c(c1CNC(=O)/C=C/c1cccs1)CCN(C(=O)C1CC(=O)OC13CCCCC3)C2 (stereo not given) | - | - | - | 0[9.04 µM] | 0 | -
SMILES | Giardia kill | TDP1 inh | IL1B secr inh | TDP1 cell CPT | DT40 TDP1 no CPT | ELG1 DNA repair
O=C(Nc1cccc(-c2nc3ncccc3o2)c1)c1sc2cc(Cl)ccc2c1Cl | 0 | 0 | 0 | ? | ? | ?
CCN1CCCC1CN(Cc1cc2c(C)cc(C)cc2[nH]c1=O)C(=O)NC1CCCCC1 (stereo not given) | 0 | 0 | -67.4 | 23.1µM | ? | 0
O=c1c2ccccc2c(C=Nc2ccccc2O)c(O)n1-c1nccs1 | 0 | 0 | 0 | 0 | ? | 16µM
O=C(CN(C(=O)CNC(=O)c1ccco1)c1ccc(F)cc1)NC1CCCC1 | 0 | - | 0 | 0 | 0 | 0
CCOC(=O)[C@@H]1[C@H]2COc3ccccc3[C@@H]2N2C(=O)N(c3cccc(F)c3)C(=O)[C@]12C | 0 | - | 0 | 0 | 0 | -
CCN(CC)S(=O)(=O)c1ccc2oc(C(=O)N3CCCCCC3)c(C)c2c1 | 0 | 0 | 0 | ? | 9.2µM | ?
